Consider seven compounds from PubChem BioAssay (EPA / NIEHS).

The source made the active and inactive calls. How the source made its calls: active means hit-call score of the fitted dose curve at least 0.9, where 1 is the maximum; inactive means score below 0.9.

Test [1] is described as follows: ATG_M_32_CIS: Attagene CIS-FACTORIAL HepG2 Assay for M32 Transcription Factor (Internal Marker) (AID 2282949).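 Further: background control marker of the multiplexed CIS panel rather than a real target.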 Particulars: HepG2 Attagene cis-factorial M32 reporter, mRNA; actives raise or lower the signal. In outline: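 HepG2 cells transiently transfected with multiplexed cis-regulated reporter units, dosed 24 h. Reporter mRNA quantified by RT-PCR, 6-FAM labelling, HpaI digestion and capillary electrophoresis; bidirectional fit vs DMSO.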

A short description of test [2]: ATG_M_06_CIS: Attagene CIS-FACTORIAL HepG2 Assay for M06 Transcription Factor (Internal Marker) (AID 2282950). The following applies: HepG2 Attagene CIS-FACTORIAL M06 internal marker reporter; actives raise or lower the signal. In outline:
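HepG2 cells transiently transfected with cis-regulated multiple reporter transcription units were exposed to chemical for 24 h; reporter mRNA was quantified by RT-PCR, 6-FAM primer labelling, HpaI digestion and capillary electrophoresis, fitted bidirectionally against DMSO.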

The target of test [3] is Hypoxia-inducible factor 1-alpha (Homo sapiens) (UniProt Q16665). Kind of test: ATG_HIF1a_CIS: Attagene CIS-FACTORIAL HepG2 Assay for human Hypoxia Inducible Factor 1 (HIF1A) (AID 2282951). Particulars: HepG2 Attagene cis-factorial HIF1a reporter transcription; actives raise or lower the signal. In outline: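 In this multiplexed cell assay, HepG2 cells bearing transfected cis reporters are dosed for 24 h and reporter mRNA is read by RT-PCR plus capillary electrophoresis; signal increases and decreases are both scored against DMSO.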

Test [4] concerns the target Hepatocyte nuclear factor 6 (Homo sapiens) (UniProt Q9UBC0). Put plainly: ATG_HNF6_CIS: Attagene CIS-FACTORIAL HepG2 Assay for human Hepatocyte Nuclear Factor 6 (HNF6) (AID 2282952). The following applies: HepG2 Attagene cis-factorial HNF6 reporter transcription; actives raise or lower the signal. In outline: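 HepG2 cells transiently transfected with cis-element-driven multiplexed reporter units measuring endogenous transcription factor activity. After 24 h exposure, reporter mRNA quantified by RT-PCR, FAM-labelled fragments and capillary electrophoresis; bidirectional fitting versus DMSO.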

Test [5] concerns the target Heat shock factor protein 1 (Homo sapiens) (UniProt Q00613). Kind of test: ATG_HSE_CIS: Attagene CIS-FACTORIAL HepG2 Assay for human Heat Shock Transcription Factor 1 (HSE) (AID 2282953). Particulars: HepG2 HSE cis-reporter, Attagene RNA transcription; actives raise or lower the signal. An outline of the steps: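 HepG2 cells transiently transfected with multiple reporter transcription units under cis-regulatory promoter control, measuring endogenous transcription factor activity. After 24 h chemical exposure, reporter mRNA quantified by RT-PCR, fluorescent labelling, HpaI digestion and capillary electrophoresis; bidirectional fit versus DMSO.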

Test [6] in a line: ATG_MRE_CIS: Attagene CIS-FACTORIAL HepG2 Assay for human Metal Responsive Element (MRE) (AID 2282954). Particulars: HepG2 MRE cis-reporter transcription, Attagene multiplex; actives raise or lower the signal. In outline:
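Step one: transfect HepG2 with cis-regulated reporter units. Step two: dose 24 h. Step three: isolate RNA, RT-PCR, 6-FAM label, HpaI digest, capillary electrophoresis. Fit bidirectionally to DMSO.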

Test [7] can be described thus: ATG_PBREM_CIS: Attagene CIS-FACTORIAL HepG2 Assay for human Phenobarbital-responsive Enhancer Module (PBREM) (AID 2282955). The following applies: HepG2 PBREM cis-reporter, Attagene multiplexed transcription; actives raise or lower the signal. In outline: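 After a 24 h incubation with test chemical, transfected HepG2 cells yield total RNA; reporter-specific RT-PCR products are fluorescently labelled, HpaI-digested and resolved by capillary electrophoresis against ROX size standards.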

Test [8] in a line: ATG_PPRE_CIS: Attagene CIS-FACTORIAL HepG2 Assay for human Peroxisome Proliferator-activated Response Element (PPRE) (AID 2282958). Particulars: HepG2 PPRE cis-element reporter, Attagene transcription factor profiling; actives raise or lower the signal. In outline: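 Multiplexed reporter transcription units under cis-regulatory promoters were transfected into HepG2 cells to capture endogenous factor activity. A 24 h incubation preceded RNA isolation and fluorescent RT-PCR fragment analysis.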

Test [9] in a line: ATG_RORE_CIS: Attagene CIS-FACTORIAL HepG2 Assay for human RAR-related Orphan Receptor Element (RORE) (AID 2282959). The following applies: HepG2 Attagene cis-factorial RORE reporter, mRNA; actives raise or lower the signal. In outline: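 Fluorescence intensity of reporter-specific cDNA fragments, separated by capillary electrophoresis, gives the signal. Source: HepG2 liver cells transiently transfected with cis-element reporters and exposed 24 h; DMSO-normalized bidirectional fit.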

The target in test [10] is Transcription factor Sp1 (Homo sapiens) (UniProt P08047). Put plainly: ATG_Sp1_CIS: Attagene CIS-FACTORIAL HepG2 Assay for human Specificity Protein 1 (Sp1) (AID 2282961). The following applies: HepG2 Sp1 cis-reporter transcription, actives raise or lower the signal. In outline:
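Sp1-driven reporter mRNA, read as capillary electrophoresis fluorescence after RT-PCR, in transiently transfected HepG2 cells dosed for 24 h; signal change in either direction relative to DMSO.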

The nature of test [11]: ATG_SREBP_CIS: Attagene CIS-FACTORIAL HepG2 Assay for human Sterol Regulatory Element Binding (SREBP) (AID 2282962). Particulars: HepG2 Attagene cis-factorial SREBP reporter, mRNA; actives raise or lower the signal. In outline: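 HepG2 cells transiently transfected with multiplexed cis-element reporter units report endogenous transcription factor activity. After 24 h of chemical exposure, reporter mRNA was quantified by RT-PCR, 6-FAM labelling, HpaI digestion and capillary electrophoresis; bidirectional fits used DMSO as baseline.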

The target in test [12] is Signal transducer and activator of transcription 3 (Homo sapiens) (UniProt P40763). Put plainly: ATG_STAT3_CIS: Attagene CIS-FACTORIAL HepG2 Assay for human Signal Transducer and Activator of Transcription 3 (STAT3) (AID 2282963). The following applies: HepG2, Attagene cis-factorial STAT3 reporter transcription; actives raise or lower the signal. In outline: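 Transcript-level reporter assay. HepG2 transient MRTU transfection, 24 h exposure, fluorescence detection after RT-PCR and CE; DMSO baseline.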

Test [13] can be described thus: ATG_TA_CIS: Attagene CIS-FACTORIAL HepG2 Assay for human TA Basal Promoter (AID 2282964). The following applies: HepG2 Attagene CIS-factorial TA basal promoter reporter; actives raise or lower the signal. An outline of the steps:
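HepG2 cells transiently transfected with multiplexed cis-promoter reporter units, dosed 24 h. Reporter mRNA measured by RT-PCR, 6-FAM labelling, HpaI digestion and capillary electrophoresis; bidirectional fit versus DMSO baseline, serving as background control.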

A short description of test [14]: ATG_TCF_b_cat_CIS: Attagene CIS-FACTORIAL HepG2 Assay for human T-Cell-Factor with beta-catenin (TCF/b-cat) (AID 2282965). The following applies: HepG2 TCF/beta-catenin cis-reporter transcription, actives raise or lower the signal. In outline: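 Using capillary electrophoresis as the read-out, labelled reporter cDNA fragments from transiently transfected HepG2 were sized and quantified. Exposure lasted 24 hours; activity in either direction was referenced to DMSO.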

The nature of test [15]: ATG_TAL_CIS: Attagene CIS-FACTORIAL HepG2 Assay for human TAL Basal Promoter (AID 2282966).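 Further: background control endpoint measuring basal TAL promoter reporter mRNA not a specific factor.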 Particulars: HepG2 Attagene cis-factorial TAL promoter reporter; actives raise or lower the signal. An outline of the steps:
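HepG2 cells transiently transfected with multiplexed cis-promoter reporter units, dosed 24 h. Reporter mRNA quantified by RT-PCR, 6-FAM labelling, HpaI digestion and capillary electrophoresis; TAL basal promoter serves as background control, fitted bidirectionally versus DMSO.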

Test [16] can be described thus: ATG_TGFb_CIS: Attagene CIS-FACTORIAL HepG2 Assay for human Transforming Growth Factor (TGF) (AID 2282967). Particulars: HepG2 Attagene CIS TGFb reporter, mRNA transcription; actives raise or lower the signal. An outline of the steps:
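HepG2 cells transiently transfected with cis-promoter-driven multiplexed reporter units; 24 h compound exposure. Reporter mRNA measured by RT-PCR, 6-FAM labeling, HpaI digestion and capillary electrophoresis; bidirectional fit versus DMSO baseline.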

Test [17] can be described thus: ATG_VDRE_CIS: Attagene CIS-FACTORIAL HepG2 Assay for human Vitamin D Receptor Element (VDRE) (AID 2282968). The following applies: HepG2 VDRE cis-reporter transcription, actives raise or lower the signal. An outline of the steps:
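RT-PCR/CE readout of reporter mRNA; HepG2, transient transfection, 24 h dosing; DMSO baseline; bidirectional analysis.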

The target in test [18] is Paired box protein Pax-6 (Homo sapiens) (UniProt P26367). Put plainly: ATG_Pax6_CIS: Attagene CIS-FACTORIAL HepG2 Assay for human Paired Box 6 (PAX6) (AID 2282956). The following applies: HepG2 CIS-FACTORIAL PAX6 reporter transcription, RNA readout; actives raise or lower the signal. An outline of the steps:
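HepG2 cells transiently transfected with multiplexed cis-promoter reporter units (endogenous TF activity) were dosed for 24 h. Reporter mRNA was quantified by RT-PCR, 6-FAM labeling, HpaI digestion and capillary electrophoresis; bidirectional fitting versus DMSO baseline.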

Test [19] in a line: ATG_PXRE_CIS: Attagene CIS-FACTORIAL HepG2 Assay for human Pregnane X Receptor Element (PXRE) (AID 2282957). The following applies: HepG2 Attagene CIS-FACTORIAL PXRE reporter, mRNA; actives raise or lower the signal. In outline:
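HepG2 cells transiently transfected with cis-element-driven multiplexed reporter units; after 24 h chemical exposure, reporter mRNA measured by RT-PCR, 6-FAM labelling, HpaI digestion and capillary electrophoresis. Bidirectional fitting relative to DMSO.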

Test [20] can be described thus: ATG_Sox_CIS: Attagene CIS-FACTORIAL HepG2 Assay for human SRY-box transcription factor (SOX) (AID 2282960). The following applies: HepG2 Attagene cis-factorial SOX reporter, mRNA; actives raise or lower the signal. In outline: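 After 24 h of chemical treatment, transfected HepG2 reporter cells are lysed for total RNA. Transcript levels come from RT-PCR with labelled primer extension and capillary electrophoresis, analysed bidirectionally versus DMSO.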

Hepatocyte nuclear factor 6 (Homo sapiens), sequence (Q9UBC0 whole entry, looked up, the tested form may be a part): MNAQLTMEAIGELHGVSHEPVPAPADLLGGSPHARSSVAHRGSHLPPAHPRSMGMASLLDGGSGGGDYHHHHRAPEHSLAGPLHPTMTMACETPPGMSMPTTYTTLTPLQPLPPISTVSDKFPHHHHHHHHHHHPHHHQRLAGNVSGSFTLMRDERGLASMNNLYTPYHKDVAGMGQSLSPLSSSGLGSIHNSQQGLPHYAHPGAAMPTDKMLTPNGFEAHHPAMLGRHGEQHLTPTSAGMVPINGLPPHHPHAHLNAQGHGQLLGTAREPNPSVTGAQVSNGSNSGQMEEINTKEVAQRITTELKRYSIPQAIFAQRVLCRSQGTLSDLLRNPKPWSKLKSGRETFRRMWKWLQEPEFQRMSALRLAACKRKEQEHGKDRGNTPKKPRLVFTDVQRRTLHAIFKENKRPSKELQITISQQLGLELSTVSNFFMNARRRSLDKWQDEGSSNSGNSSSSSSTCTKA
Hypoxia-inducible factor 1-alpha (Homo sapiens), sequence (Q16665 whole entry, looked up): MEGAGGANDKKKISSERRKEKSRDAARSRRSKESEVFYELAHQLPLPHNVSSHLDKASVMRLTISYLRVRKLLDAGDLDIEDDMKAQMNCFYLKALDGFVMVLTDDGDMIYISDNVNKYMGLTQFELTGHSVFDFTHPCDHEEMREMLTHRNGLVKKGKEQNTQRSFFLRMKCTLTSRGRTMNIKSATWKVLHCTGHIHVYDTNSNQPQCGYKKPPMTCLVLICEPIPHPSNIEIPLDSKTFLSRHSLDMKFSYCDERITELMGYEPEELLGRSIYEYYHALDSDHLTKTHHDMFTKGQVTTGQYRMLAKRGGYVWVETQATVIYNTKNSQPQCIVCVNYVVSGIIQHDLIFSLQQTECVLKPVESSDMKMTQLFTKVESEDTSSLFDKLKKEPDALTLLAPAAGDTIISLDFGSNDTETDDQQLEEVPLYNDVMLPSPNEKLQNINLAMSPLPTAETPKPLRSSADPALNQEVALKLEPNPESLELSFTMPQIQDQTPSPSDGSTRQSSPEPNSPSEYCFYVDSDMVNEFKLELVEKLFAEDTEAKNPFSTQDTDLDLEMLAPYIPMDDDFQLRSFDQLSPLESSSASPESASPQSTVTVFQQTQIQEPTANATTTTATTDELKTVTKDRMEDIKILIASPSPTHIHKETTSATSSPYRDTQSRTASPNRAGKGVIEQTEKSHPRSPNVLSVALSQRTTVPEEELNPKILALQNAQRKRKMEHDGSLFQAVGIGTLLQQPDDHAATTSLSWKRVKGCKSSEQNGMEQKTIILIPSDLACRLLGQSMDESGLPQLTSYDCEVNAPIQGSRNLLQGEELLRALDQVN
Heat shock factor protein 1 (Homo sapiens), sequence (Q00613 whole entry, looked up): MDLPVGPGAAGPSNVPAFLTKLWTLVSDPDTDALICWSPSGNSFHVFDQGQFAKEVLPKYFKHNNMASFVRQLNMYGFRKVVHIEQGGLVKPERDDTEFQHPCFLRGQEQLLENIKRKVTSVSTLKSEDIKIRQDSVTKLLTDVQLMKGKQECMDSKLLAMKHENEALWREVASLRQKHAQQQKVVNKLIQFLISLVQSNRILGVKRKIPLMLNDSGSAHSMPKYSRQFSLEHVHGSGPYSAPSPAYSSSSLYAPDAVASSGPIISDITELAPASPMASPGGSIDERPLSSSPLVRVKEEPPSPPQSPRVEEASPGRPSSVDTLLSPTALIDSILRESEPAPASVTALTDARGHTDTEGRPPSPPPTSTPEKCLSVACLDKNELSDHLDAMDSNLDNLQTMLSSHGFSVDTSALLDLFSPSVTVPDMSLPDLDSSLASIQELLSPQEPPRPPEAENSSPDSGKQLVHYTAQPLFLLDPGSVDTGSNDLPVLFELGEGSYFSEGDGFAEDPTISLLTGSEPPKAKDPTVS
Paired box protein Pax-6 (Homo sapiens), sequence (P26367 whole entry, looked up): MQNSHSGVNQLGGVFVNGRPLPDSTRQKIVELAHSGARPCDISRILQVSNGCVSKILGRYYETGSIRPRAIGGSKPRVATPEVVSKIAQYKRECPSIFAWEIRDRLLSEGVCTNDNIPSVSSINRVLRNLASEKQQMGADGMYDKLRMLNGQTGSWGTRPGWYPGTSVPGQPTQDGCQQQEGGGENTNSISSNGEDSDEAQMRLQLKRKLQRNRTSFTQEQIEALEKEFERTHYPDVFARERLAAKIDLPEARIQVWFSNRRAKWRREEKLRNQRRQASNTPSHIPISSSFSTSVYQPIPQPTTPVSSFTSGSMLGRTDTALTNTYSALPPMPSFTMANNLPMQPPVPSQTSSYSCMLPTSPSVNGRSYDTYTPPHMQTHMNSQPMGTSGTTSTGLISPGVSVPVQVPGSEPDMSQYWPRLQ
Signal transducer and activator of transcription 3 (Homo sapiens), sequence (P40763 whole entry, looked up): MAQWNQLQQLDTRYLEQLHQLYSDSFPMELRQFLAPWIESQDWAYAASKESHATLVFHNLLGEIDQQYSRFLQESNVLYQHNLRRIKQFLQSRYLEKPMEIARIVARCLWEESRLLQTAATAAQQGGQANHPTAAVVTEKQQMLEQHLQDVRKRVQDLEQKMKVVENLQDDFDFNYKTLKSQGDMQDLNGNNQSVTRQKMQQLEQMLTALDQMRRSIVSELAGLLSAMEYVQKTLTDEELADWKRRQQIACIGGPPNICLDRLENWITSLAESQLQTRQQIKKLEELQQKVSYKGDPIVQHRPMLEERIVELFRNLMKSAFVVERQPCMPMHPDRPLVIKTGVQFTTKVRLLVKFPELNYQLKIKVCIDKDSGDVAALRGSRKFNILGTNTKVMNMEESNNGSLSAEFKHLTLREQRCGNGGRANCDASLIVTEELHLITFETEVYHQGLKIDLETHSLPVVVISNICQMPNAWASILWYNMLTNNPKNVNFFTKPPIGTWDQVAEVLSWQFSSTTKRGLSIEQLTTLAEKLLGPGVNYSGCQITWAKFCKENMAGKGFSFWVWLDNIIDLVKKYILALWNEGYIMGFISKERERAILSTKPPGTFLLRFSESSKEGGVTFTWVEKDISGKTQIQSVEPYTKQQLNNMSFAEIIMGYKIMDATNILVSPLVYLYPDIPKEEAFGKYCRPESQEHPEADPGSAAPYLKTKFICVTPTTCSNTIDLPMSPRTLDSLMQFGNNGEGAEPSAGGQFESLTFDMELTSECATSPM
Transcription factor Sp1 (Homo sapiens), sequence (P08047 whole entry, looked up): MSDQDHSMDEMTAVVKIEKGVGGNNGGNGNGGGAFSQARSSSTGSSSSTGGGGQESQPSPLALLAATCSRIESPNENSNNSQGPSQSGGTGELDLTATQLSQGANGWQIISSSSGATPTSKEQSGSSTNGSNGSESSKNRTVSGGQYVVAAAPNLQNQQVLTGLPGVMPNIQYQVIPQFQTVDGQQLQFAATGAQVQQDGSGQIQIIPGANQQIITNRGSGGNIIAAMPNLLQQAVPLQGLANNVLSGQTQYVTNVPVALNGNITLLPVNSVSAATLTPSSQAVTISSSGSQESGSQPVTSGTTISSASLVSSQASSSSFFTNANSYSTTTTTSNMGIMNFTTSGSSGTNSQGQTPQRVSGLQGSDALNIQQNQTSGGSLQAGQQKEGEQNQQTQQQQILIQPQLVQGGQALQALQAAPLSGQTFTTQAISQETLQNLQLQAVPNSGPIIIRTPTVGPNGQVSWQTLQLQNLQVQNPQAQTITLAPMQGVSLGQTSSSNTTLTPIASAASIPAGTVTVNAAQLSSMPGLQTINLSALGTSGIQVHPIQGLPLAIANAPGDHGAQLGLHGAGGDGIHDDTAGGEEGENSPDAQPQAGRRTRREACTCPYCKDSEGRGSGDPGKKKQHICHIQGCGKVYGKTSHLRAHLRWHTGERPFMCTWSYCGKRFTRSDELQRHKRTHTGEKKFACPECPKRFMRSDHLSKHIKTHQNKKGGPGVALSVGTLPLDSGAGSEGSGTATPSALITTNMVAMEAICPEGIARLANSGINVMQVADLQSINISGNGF

As for `Nc1c(Oc2ccccc2)cc(O)c2c1C(=O)c1ccccc1C2=O`, the compound was called inactive in [1], in test [2], in test [3], in test [4], in test [5] and in test [6]. Further, the outcome in test [7], in test [8], in test [9], in test [10], in test [11] and in test [12] was inactive. Also, the compound was called inactive in test [13], in test [14], in [15] and in test [16]. Moreover, in test [17], the AC50 (in general, the midpoint of the concentration-response curve, whichever way the signal moves) is 15 µM (active).
`CCN(N=O)C(N)=O`: the compound was classed as inactive in [1], in test [2], in test [3], in test [4], in [5] and in test [6]. For the same compound, the outcome in test [18], in test [19], in test [8], in test [9], in test [20] and in test [10] was inactive. Also, the compound was called inactive in [11], in test [12], in test [13], in test [14], in test [15] and in [17].
On to `O=S1OC[C@@H]2[C@H](CO1)[C@]1(Cl)C(Cl)=C(Cl)[C@@]2(Cl)C1(Cl)Cl` (some centres undefined), for which the result in test [1], in test [2], in test [3], in [4], in [5] and in [9] was inactive. Moreover, the compound was called inactive in [20], in test [10], in test [12], in test [13] and in [15]. The AC50 is 66.4 µM (active) in test [6], 26.4 µM (active) in test [7], 2.34 µM (active) in test [19] and 6.07 µM (active) in test [17].
Regarding `OCC(c1ccc(Cl)cc1)c1ccc(Cl)cc1`, the compound was called inactive in test [1], in test [2], in test [18], in test [9], in [20] and in test [12]. Besides, the call in test [14], in [15], in test [16] and in test [17] was inactive. The AC50 in test [3] is 55.3 µM (active); in test [4], 56.6 µM (active); in test [5] it was 52.8 µM (active); in test [6], 58.9 µM (active); in test [19], 8.73 µM (active); in test [10], 53.2 µM (active). In addition, the AC50 in test [11] was 60.9 µM (active); in test [13], 60.7 µM (active).
Turning to `CC(C)(c1ccc(O)c(-c2ccccc2)c1)c1ccc(O)c(-c2ccccc2)c1`, the compound was called inactive in test [1], in [2], in test [3], in test [4], in test [5] and in test [18]. In addition, the compound was classed as inactive in test [8], in test [9], in test [20], in [10], in test [11] and in test [12]. Besides, the compound was classed as inactive in [13], in [14], in [15] and in test [16]. Also, the AC50 in test [6] was 2.93 µM (active); in test [19], 0.965 µM (active); in test [17], 2.93 µM (active).
On to `Brc1ccc(Br)cc1`, for which the compound was called inactive in [1], in test [2], in [3], in test [4], in test [5] and in test [6]. Moreover, the outcome in test [7], in test [19], in test [8], in test [9], in test [20] and in test [10] was inactive. Also, the compound was classed as inactive in [11], in test [12], in test [13], in test [14], in test [15] and in [17].
Regarding `ClCc1ccccc1CCl`, the compound was classed as inactive in test [1], in [2], in test [3], in [6], in [8] and in test [9]. Further, the outcome in [11], in test [13] and in [16] was inactive. Besides, the AC50 in [4] was 23.1 µM (active); in test [5] it was 21.7 µM (active); in test [18] it was 25.7 µM (active); in test [19], 18.3 µM (active); in test [20] it was 22.6 µM (active); in [10] it was 33.4 µM (active). For the same compound, the AC50 was 33.4 µM (active) in test [12], 22.4 µM (active) in test [14], 16.5 µM (active) in test [15] and 13.5 µM (active) in [17].
